# High-throughput results deposited in PubChem by Buhrlage Lab, Dana-Farber Cancer Institute and Novartis Institutes for BioMedical Research (Cambridge, Mass).
# An excerpt weighted towards active compounds, which were near 13% of everything screened.
# OTUD3 block – inhibitors of human OTUD3 deubiquitinase | OTU domain-containing protein 3 (Homo sapiens), Q5T2D3 | purified OTUD3, Ub-rhodamine fluorescence, 2 h | inhibition, % at 25 µM | 47,000 tested, 0.7% active
# USP30 inh – inhibitors of human USP30 deubiquitinase; 47,000 tested, 5.3% active; inhibition, % at 25 µM; AID 1645860, 2021; Ubiquitin carboxyl-terminal hydrolase 30 (Homo sapiens), Q70CQ3; purified USP30, Ub-rhodamine cleavage fluorescence
# USP17 block – inhibitors of human USP17 deubiquitinase; Ubiquitin carboxyl-terminal hydrolase 17-like protein 5 (Homo sapiens), A8MUK1; purified USP17, Ub-rhodamine cleavage fluorescence, 3 h; inhibition, % at 50 µM; 47,000 tested, 6.5% active
# Target sequence (A8MUK1 whole entry, looked up): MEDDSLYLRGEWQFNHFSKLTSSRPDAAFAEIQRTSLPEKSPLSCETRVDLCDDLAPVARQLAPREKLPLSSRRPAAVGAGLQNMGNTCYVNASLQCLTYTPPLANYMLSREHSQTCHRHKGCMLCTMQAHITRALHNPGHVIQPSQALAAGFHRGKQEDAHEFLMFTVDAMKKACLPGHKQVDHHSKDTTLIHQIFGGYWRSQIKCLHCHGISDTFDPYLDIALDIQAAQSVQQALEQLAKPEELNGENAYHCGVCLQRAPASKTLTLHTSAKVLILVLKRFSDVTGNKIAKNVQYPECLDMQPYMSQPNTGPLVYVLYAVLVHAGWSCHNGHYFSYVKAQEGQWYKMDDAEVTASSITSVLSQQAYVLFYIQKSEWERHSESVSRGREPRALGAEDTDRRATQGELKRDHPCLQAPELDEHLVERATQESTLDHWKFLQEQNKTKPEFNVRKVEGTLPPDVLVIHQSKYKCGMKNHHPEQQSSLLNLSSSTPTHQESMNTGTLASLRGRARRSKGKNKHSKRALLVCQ
# USP28 inh – inhibitors of human USP28 deubiquitinase; Ubiquitin carboxyl-terminal hydrolase 28 (Homo sapiens), Q96RU2; purified USP28, Ub-rhodamine cleavage fluorescence, 30 min; 47,000 tested, 3% active; inhibition, % at 25 µM
# USP8 block – inhibitors of human USP8 deubiquitinase | Ubiquitin carboxyl-terminal hydrolase 8 (Homo sapiens), P40818 | purified USP8, Ub-rhodamine cleavage fluorescence, 30 min | inhibition, % at 20 µM | 47,000 tested, 4.2% active | AID 1645853, 2021
# USP10 block – inhibitors of human USP10 deubiquitinase; purified USP10, Ub-rhodamine fluorescence, 60 min; inhibition, % at 20 µM; 47,000 tested, 1.1% active; AID 1645856, 2021
# Starred values were filed as active, the others as inactive; nt = no result shown. No stated cut-off is given here; in the data, active means inhibition above about 30%; inactive means the rest.
SMILES,OTUD3 block,USP30 inh,USP17 block,USP28 inh,USP8 block,USP10 block
CCC(C)NC(=O)c1nc(-c2ccc3c(c2)OCC(=O)N3C)no1 (centres undefined),0,10,5,3,1,1
CCCC(=O)Nc1nc(-c2ccccc2)cc(-c2ccccc2)n1,5,11,8,8,12,5
O=C(NCCCN1CCOCC1)c1cc2ccccn2n1,-11,-16,-11,-12,0,1
COc1ccc(C)cc1NC(=O)CC(c1ccco1)n1cccc1 (centres undefined),-4,-21,-15,-1,1,3
O=C(CNC(=O)c1ccc2nc(-n3cccc3)sc2c1)NCc1cccc(Cl)c1,-30,-70,-51,-29,69*,0
CC1CCCN(C(=O)C2CCN(c3nc4cccnc4s3)CC2)C1 (centres undefined),3,15,9,8,-2,0
O=C(Nc1ccc2c(c1)OCCCO2)c1cc(S(=O)(=O)N2CCCCC2)ccc1N1CCCC1,22,78*,68*,30,9,15
CCOC(=O)C1CCN(C(=O)c2ccc(CNS(=O)(=O)c3ccc(OC)cc3)cc2)CC1,16,25,14,16,13,2
CCOc1ccc2c(c1)c(=O)c(C(=O)c1ccc(C)cc1)cn2CC(=O)Nc1ccc(C)c(C)c1,0,nt,19,nt,92*,66*
NC(=O)C1CCN(C(=O)c2ccc(Cl)c(S(=O)(=O)N3CCCCC3)c2)CC1,0,4,-1,4,-23,-3
O=S(=O)(c1ccc(F)cc1)N1CCC2(CC1)NCCN=C2NCc1cccc(F)c1,0,0,-7,-2,-11,1
O=S(=O)(c1ccc(-c2ccco2)cc1)C1CCN(CCc2ccccn2)CC1,-8,-51,31*,-12,4,-6
C[C@H](NC(=O)N1CCn2c1nc1ccccc12)C(=O)NCc1ccc(F)cc1,9,41*,34*,3,-1,-4
O=S(=O)(NC1CC1)c1ccc(S(=O)(=O)N2CCCC3(CCCCC3)C2)cc1,14,41*,nt,4,16,10
COc1ccc(NC(=O)c2ccnc(Nc3cccc(OC)c3)c2)cc1,0,7,32*,11,5,-4
CC(CNC(=O)c1cnn2c3c(cnc12)CCCC3)c1ccccc1 (centres undefined),16,31*,13,24,8,1
CCCCCCCC1OC(=O)Cc2cc(O)c(O)c(O)c21 (centres undefined),92*,63*,96*,94*,77*,82*
Cc1nc(SCc2ccccc2C)c2oc3ccccc3c2n1,3,nt,60*,nt,6,2
COc1ccccc1CNC(=O)CCC(=O)Nc1ccc2nc(N3CCC(C)CC3)cc(C)c2c1,-19,-12,32*,5,17,-4
Cc1cc(C)c2c(NC(=O)c3cccc4ccccc34)nn(C)c2n1,0,17,49*,-4,10,3
O=c1c2ccccc2c(-c2nc(-c3cccnc3)no2)cn1-c1ccc(F)cc1,5,15,22,0,2,1
CC(C)(C)Nc1c(C2CCN(C(=O)C3CC3)CC2)nc2ccc(F)cn12,-6,-4,-2,-6,-6,-1
CC(CNC(=O)c1ccccc1)NC(=O)c1ccccc1 (centres undefined),2,-1,6,2,8,0
Cc1ccc(Nc2nc(N3CCN(CCO)CC3)nc3c2C(=O)CCC3)cc1,-10,-10,-7,0,8,-3
CCCOC(=O)Cc1c(O)c2ccccc2n(C)c1=O,16,15,11,10,17,2
Cc1ccc(CSc2nc3c(c(N4CC(C)OC(C)C4)n2)CCCC3)cc1 (centres undefined),-4,-3,-6,-15,-1,0
N#Cc1c2c(c(-c3ccccc3)n3c1nc1ccccc13)CCC2,-8,-38,43*,0,-7,-5
Cc1sc2ncn3c(=O)n(CC(=O)Nc4ccc(F)c(Cl)c4)nc3c2c1C,6,16,53*,7,-3,-3
